This passage reports inhibition (reported as % activation of signal) results from PubChem BioAssay AID588458 (Sanford-Burnham Center for Chemical Genomics, 2011).

Where “and” joins values, the source holds several entries; their conditions need not be identical. Identical values can stand only once. Out of some 360,000 compounds screened, about 3,000 (0.83%) were called active. Cut-off read from the data, not from the text of the source: active = inhibition above about 50%; inactive = the rest. This excerpt belongs to a sample that is enriched for actives. The source holds several records for some structures; these can differ, active in one and inactive in another.

Sequence of DNA (cytosine-5)-methyltransferase 1 (Homo sapiens) (P26358 504-1616 limits assumed): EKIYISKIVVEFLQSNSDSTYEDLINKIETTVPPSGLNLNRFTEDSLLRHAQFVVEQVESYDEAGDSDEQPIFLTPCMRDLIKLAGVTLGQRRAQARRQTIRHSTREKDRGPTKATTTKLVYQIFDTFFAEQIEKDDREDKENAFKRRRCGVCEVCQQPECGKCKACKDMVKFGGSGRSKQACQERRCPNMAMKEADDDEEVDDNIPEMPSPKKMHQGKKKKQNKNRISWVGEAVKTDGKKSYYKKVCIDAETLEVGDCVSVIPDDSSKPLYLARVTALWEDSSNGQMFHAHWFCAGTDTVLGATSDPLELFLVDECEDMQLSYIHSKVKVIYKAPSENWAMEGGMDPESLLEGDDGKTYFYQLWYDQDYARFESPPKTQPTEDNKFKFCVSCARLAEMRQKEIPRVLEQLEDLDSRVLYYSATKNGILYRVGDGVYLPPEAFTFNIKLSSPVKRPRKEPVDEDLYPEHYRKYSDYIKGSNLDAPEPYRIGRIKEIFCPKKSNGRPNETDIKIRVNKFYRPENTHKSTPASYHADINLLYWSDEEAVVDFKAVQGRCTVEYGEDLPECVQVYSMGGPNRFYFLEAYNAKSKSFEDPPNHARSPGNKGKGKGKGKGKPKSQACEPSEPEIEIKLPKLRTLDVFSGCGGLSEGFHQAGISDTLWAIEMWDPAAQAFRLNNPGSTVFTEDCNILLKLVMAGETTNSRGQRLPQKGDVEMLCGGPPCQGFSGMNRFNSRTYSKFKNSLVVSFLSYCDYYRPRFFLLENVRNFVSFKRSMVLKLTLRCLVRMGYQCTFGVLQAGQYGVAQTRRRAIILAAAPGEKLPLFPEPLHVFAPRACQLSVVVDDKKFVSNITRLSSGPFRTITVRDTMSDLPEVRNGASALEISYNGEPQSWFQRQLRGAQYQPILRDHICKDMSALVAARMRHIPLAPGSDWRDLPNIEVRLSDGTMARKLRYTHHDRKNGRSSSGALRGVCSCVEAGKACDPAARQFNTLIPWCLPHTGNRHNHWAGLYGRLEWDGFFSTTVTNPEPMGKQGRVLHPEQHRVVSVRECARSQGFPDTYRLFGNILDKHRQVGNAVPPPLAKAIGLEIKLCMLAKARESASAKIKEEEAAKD

This experiment has as its target DNA (cytosine-5)-methyltransferase 1 (Homo sapiens) (UniProt P26358). Put plainly: human DNMT1 methyltransferase inhibitors, primary screen, biochemical, molecular beacon, fluorescence, HinP1I cleavage, uHTS (AID 588458). The following applies: at 10 µM, stronger effect = higher value.
With `O/N=C1\CC2(Cc3nonc31)OCCO2`, the inhibition (reported as % activation of signal) was 77.1% (active).
On to `CCCCC(=O)N(c1ccc(OC)cc1)C1C=CS(=O)(=O)C1` (stereo unspecified), for which the inhibition (reported as % activation of signal) is -1.75% (inactive).
The figure for `CCN1CCN(c2ccc(S(=O)(=O)N3CCCCC3)cc2NC(=O)c2cccc(NC(C)=O)c2)CC1` is -6.35% (inactive).
Then `C#Cc1ccc(NC(=O)C2(C)CCN2C(=O)Cc2ccc(-c3ccccc3)cc2)cc1` (stereo unspecified), with -17.3% (inactive); and `O=C(NCCCN1CCOCC1)c1ccccc1NS(=O)(=O)c1ccc(F)cc1`, with 0.01% (inactive); and `Cc1ccc(OCC(=O)Nc2ccc(-c3nnc(-c4ccco4)o3)cc2)cc1`, with 56% (active).
Then `CN1CCN(C(=O)c2ccccc2NC(=O)COc2ccccc2Cl)CC1`, with 0.74% (inactive).
For the compound `CCOc1cc(NC(=O)c2ccco2)c(OCC)cc1NC(=O)COc1ccccc1`, the inhibition (reported as % activation of signal) was 67.3% (active).
Then `COc1ccc(S(=O)(=O)N2CCN(C(C)C(=O)Nc3ccc(C(C)C)cc3)CC2)cc1` (stereo unspecified), with 2.17% (inactive).
For `OCC[C@H]1C[C@H](O)[C@@H](O)[C@]2(CCCCO2)O1`, the inhibition (reported as % activation of signal) was 5.49% (inactive).
The figure for `Cc1ccccc1-n1cc(CNC(=O)C2CCC(=O)N(C3CC3)C2)cn1` (stereo unspecified) is 0.34% (inactive).
Then `C=CCN1CCN(C(=O)CCCc2ccccc2)CC1`, with 0.85% (inactive); and `Clc1ccc(C2=CSC3=Nc4cccc5cccc(c45)N23)cc1`, with 61.1% (active); and `COc1ccc(-n2c(SCC(=O)Nc3sc4c(c3C#N)CCCC4)nnc2-c2ccc(O)cc2)cc1`, with 67.7% (active).
The figure for `Nc1cccc(-c2cncc(N3CCN(Cc4ccccn4)CC3)n2)c1` is -1.68% (inactive); for `CC(=O)Nc1ccc(Sc2ccccc2C(=O)N2CCCC2)cn1` it is -0.06% (inactive).
Take `O=C(CN1CCCSc2ccccc21)N1CCN(S(=O)(=O)c2ccccc2)CC1`: the inhibition (reported as % activation of signal) was -0.81% (inactive).
Then `Cc1ccc(/C=C/C(=O)Nc2cc(S(=O)(=O)N3CCCCCC3)ccc2OCC(F)(F)F)o1`, with -10.7% (inactive).
The figure for `Cc1ccc(N=C2NC(=O)/C(=C/C=C/c3ccco3)S2)cc1C` is 71.1% (active).
Turning to `O=C(CC1C(=O)NCCN1Cc1ccc(-c2ccccc2)cc1)NCc1ccncc1` (stereo unspecified), the inhibition (reported as % activation of signal) is -12.2% (inactive).
The figure for `CCN(C(=O)CSc1nc(N)cc(=O)[nH]1)C1CCS(=O)(=O)C1` (stereo unspecified) is 84.1% (active); for `O=S(=O)(NCCc1ccc(Cl)cc1)c1cccs1` it is -0.79% (inactive); for `Cc1cc(C)cc(OCC(=O)Nc2ccc(N3CCOCC3)cc2N2CCOCC2)c1` it is -5.22% (inactive).
The figure for `Cc1cc(NC(=O)C(C)SCC(=O)Nc2cccc(S(=O)(=O)N3CCCCCC3)c2)no1` (stereo unspecified) is 3.04% (inactive); for `COc1ccc(NC(=O)COC(=O)c2ccncc2)c(OC)c1` it is 7.14% (inactive); for `COc1ccc(Cl)cc1NC(=O)COC(=O)c1ccc(Br)o1` it is -6% (inactive).
As for `CC(C(=O)Nc1ccc(O)c(C(=O)O)c1)N1C(=O)/C(=C/c2cccs2)SC1=S` (stereo unspecified), the inhibition (reported as % activation of signal) is -9.71% (inactive).
For `CN(CCOc1ccccc1)C(=O)c1cc(COc2c(F)cccc2F)on1`, the inhibition (reported as % activation of signal) was 1.59% (inactive).
The figure for `O=C(COC(=O)c1ccc(F)cc1F)Nc1ncccn1` is 67.4% (active); for `O=C(CN1C(=O)c2cccc3cccc1c23)Nc1ccccc1` it is 6.37% (inactive); for `Cc1ccc(OCc2nnc(SC3CCc4ccccc4C3=O)n2C)cc1` (stereo unspecified) it is -0.48% (inactive).
Consider `COc1ccc(-c2cc(NC=O)c3ncc(-c4cc(OC)c(OC)c(OC)c4)n3c2)c(OC)c1`, for which the inhibition (reported as % activation of signal) was -21.8% (inactive).
The figure for `CC(CCc1ccc(O)cc1)NCc1ccc(Cl)cc1Cl` (stereo unspecified) is 1.55% (inactive); for `Cc1onc(-c2ccccc2)c1C(=O)Nc1ccccc1C#N` it is 86.5% (active) and -2.35% (inactive); for `CCc1ccc(NC(=O)CS(=O)CC(=O)N2CCN(c3ccccc3F)CC2)cc1` (stereo unspecified) it is 1.59% (inactive).
As for `CCCCn1nnnc1C(c1cccc(OC)c1OC)N1CCN(C/C=C/c2ccccc2)CC1` (stereo unspecified), the inhibition (reported as % activation of signal) was -2.12% (inactive).
The figure for `CCc1ccc(NC(=O)C(=O)NNC(=O)c2cccs2)cc1` is 1.5% (inactive); for `CCn1ccnc1CNC(=O)CC1C(=O)NCCN1Cc1ccc(F)cc1Cl` (stereo unspecified) it is -0.81% (inactive).
For the compound `CCOC(=O)c1ccn(S(=O)(=O)c2ccc(C)cc2)c1-c1ccccc1`, the inhibition (reported as % activation of signal) is 0.08% (inactive).
`O=C(COC(=O)Cn1cnc2ccccc21)Nc1cccc2c1C(=O)c1ccccc1C2=O`: the inhibition (reported as % activation of signal) was 27.5% (inactive).
Consider `COc1ccc(NC(=O)COc2ccc(C(=O)OCC(=O)N(C)C3CCS(=O)(=O)C3)cc2OC)cc1` (stereo unspecified), for which the inhibition (reported as % activation of signal) was 8.48% (inactive).
For the compound `Cc1ccc(C(C(=O)NCC2CCCO2)N(C(=O)c2snc(C(N)=O)c2N)c2ccc(C(C)C)cc2)o1` (stereo unspecified), the inhibition (reported as % activation of signal) was 0.65% (inactive).
As for `COc1ccc2[nH]c3nc(SCC(=O)NC4CC4)nnc3c2c1`, the inhibition (reported as % activation of signal) is 2.16% (inactive).
Then `O=C(COc1ccc(Cl)cc1)Nc1ccccc1CO`, with 0.96% (inactive); and `C/C(=N\Nc1ccc(S(N)(=O)=O)cc1[N+](=O)[O-])c1cccs1`, with 51% (active).
The figure for `CS(=O)(=O)N(CC(=O)N1CCN(c2ccc(F)cc2)CC1)C1CCCCC1` is 0.1% (inactive).
